Records with an inconclusive call do not appear. A call without a number means that no potency is given here. Values without a mark were called inactive. Active and inactive are the calls of the source. Calls follow the shape of the dose curve; as a rule, active = well fitted cell-killing curve with a large enough effect; inconclusive = small, poorly fitted or top-dose-only effect, or effect the other way; inactive = flat fitted curve, though single readings scatter.
How the values were obtained:
Assay in all cases: Primary qHTS to identify gynecologic anti-cancer compounds using libraries of approved drugs and bioactive compounds (AID 1345084); also: nearly all actives have a fitted effect of over 55% in size
C33A = settings: Gynecologic cancer cell panel viability, ATPlite luminescence, 48 h; series mostly up to 57.5 µM
Summary of the method: (§1)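 Cells, 1,000 per well, plated 16 h, then exposed 48 h at 37 C to compounds. Viability by ATPlite luminescence after 15 min at room temperature.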

CASKI = settings: Gynecologic cancer cell panel viability, ATPlite luminescence, 48 h; series mostly up to 57.5 µM
Summary of the method: as §1

Es-2 = settings: Gynecologic cancer cell panel viability, ATPlite luminescence, 48 h; series mostly up to 57.5 µM
Summary of the method: as §1

HeLa = settings: Gynecologic cancer cell panel viability, ATPlite luminescence, 48 h; series mostly up to 57.5 µM
Summary of the method: as §1

Hek293T = settings: Gynecologic cancer cell panel viability, ATPlite luminescence, 48 h, control line for the selectivity index; series mostly up to 57.5 µM
Summary of the method: as §1

JEG-3 = settings: Gynecologic cancer cell panel viability, ATPlite luminescence, 48 h; series mostly up to 57.5 µM
Summary of the method: as §1

OV90 = settings: Gynecologic cancer cell panel viability, ATPlite luminescence, 48 h; series mostly up to 57.5 µM
Summary of the method: as §1

PA-1 = settings: Gynecologic cancer cell panel viability, ATPlite luminescence, 48 h; series mostly up to 57.5 µM
Summary of the method: as §1

SKOV3 = settings: Gynecologic cancer cell panel viability, ATPlite luminescence, 48 h; series mostly up to 57.5 µM
Summary of the method: as §1

Tov-21-G = settings: Gynecologic cancer cell panel viability, ATPlite luminescence, 48 h; series mostly up to 57.5 µM
Summary of the method: as §1

Tov112D = settings: Gynecologic cancer cell panel viability, ATPlite luminescence, 48 h; series mostly up to 57.5 µM
Summary of the method: as §1
Potency is read from the fitted curve at half-maximal effect.

CC1=C(COC2OC(CO)C(O)C(O)C2O)C(C(CO)C(=O)O)CC1 (stereo not drawn)
Potency (C33A): inactive
Potency (CASKI): inactive
Potency (Es-2): inactive
Potency (HeLa): inactive
Potency (Hek293T): inactive
Potency (JEG-3): inactive
Potency (OV90): inactive
Potency (PA-1): inactive
Potency (SKOV3): inactive
Potency (Tov-21-G): inactive
Potency (Tov112D): inactive

C[C@]1(CO)CCC[C@]2(C)C3=C(CCC12)COC3 (stereo partly drawn)
Potency (C33A): inactive
Potency (CASKI): inactive
Potency (Es-2): inactive
Potency (HeLa): inactive
Potency (Hek293T): inactive
Potency (JEG-3): inactive
Potency (OV90): inactive
Potency (PA-1): inactive
Potency (SKOV3): inactive
Potency (Tov-21-G): inactive
Potency (Tov112D): inactive

CC1(C)CC[C@]2(C(=O)O[C@@H]3O[C@H](CO)[C@@H](O)[C@H](O)[C@H]3O)CC[C@]3(C)C(=CCC4[C@@]5(C)CC[C@H](O[C@@H]6O[C@H](C(=O)O)[C@@H](O)[C@H](O)[C@H]6O)[C@@](C)(CO)C5CC[C@]43C)C2C1 (stereo partly drawn)
activity change, negative = cytotoxicity (C33A): 9.39% [at 11.6 µM]
activity change, negative = cytotoxicity (CASKI): 1.03% [at 11.6 µM]
activity change, negative = cytotoxicity (Es-2): 1.13% [at 11.6 µM]
activity change, negative = cytotoxicity (HeLa): -10.8% [at 11.6 µM]
activity change, negative = cytotoxicity (Hek293T): 5.9% [at 11.6 µM]
activity change, negative = cytotoxicity (JEG-3): -2.45% [at 11.6 µM]
activity change, negative = cytotoxicity (OV90): 8.98% [at 11.6 µM]
activity change, negative = cytotoxicity (PA-1): 2.88% [at 11.6 µM]
activity change, negative = cytotoxicity (SKOV3): 0% [at 11.6 µM]
activity change, negative = cytotoxicity (Tov-21-G): 2.2% [at 11.6 µM]
activity change, negative = cytotoxicity (Tov112D): 2.24% [at 11.6 µM]

C=CC1C(OC2OC(CO)C(O)C(O)C2O)OC=C2C(=O)N3C(C(=O)O)Cc4c([nH]c5ccccc45)C3CC21 (stereo not drawn)
Potency (C33A): inactive
Potency (CASKI): inactive
Potency (Es-2): inactive
Potency (HeLa): inactive
Potency (Hek293T): inactive
Potency (JEG-3): inactive
Potency (OV90): inactive
Potency (PA-1): inactive
Potency (SKOV3): inactive
Potency (Tov-21-G): inactive
Potency (Tov112D): inactive

C=CC/C=C\C/C=C\CCCCCCCc1cccc(O)c1C(=O)O
Potency (C33A): inactive
Potency (CASKI): inactive
Potency (Es-2): inactive
Potency (HeLa): inactive
Potency (Hek293T): inactive
Potency (JEG-3): inactive
Potency (OV90): inactive
Potency (PA-1): inactive
Potency (SKOV3): inactive
Potency (Tov-21-G): inactive
Potency (Tov112D): inactive

C[C@@H]1CC[C@]2(C(=O)OC3OC(CO)C(O)C(O)C3O)CC[C@]3(C)C(=CCC4[C@@]5(C)CC[C@H](O)[C@](C)(C(=O)O)C5CC[C@]43C)C2[C@]1(C)O (stereo partly drawn)
Potency (C33A): inactive
Potency (CASKI): inactive
Potency (Es-2): inactive
Potency (HeLa): inactive
Potency (Hek293T): inactive
Potency (JEG-3): inactive
Potency (OV90): inactive
Potency (PA-1): inactive
Potency (SKOV3): inactive
Potency (Tov-21-G): inactive
Potency (Tov112D): inactive

C[C@@H]1CCC/C=C/[C@H]2CC(=O)C[C@@H]2[C@@H](O)/C=C/C(=O)O1
Potency (C33A): inactive
Potency (CASKI): inactive
Potency (Es-2): inactive
Potency (HeLa): inactive
Potency (Hek293T): inactive
Potency (JEG-3): inactive
Potency (OV90): 20 µM (active)
Potency (PA-1): inactive
Potency (SKOV3): inactive
Potency (Tov-21-G): inactive
Potency (Tov112D): inactive

CC(C)(O)CC(CO)NC(=O)CC(O)CC(=O)Cc1ccccc1 (stereo not drawn)
Potency (C33A): inactive
Potency (CASKI): inactive
Potency (Es-2): inactive
Potency (HeLa): inactive
Potency (Hek293T): inactive
Potency (JEG-3): inactive
Potency (OV90): inactive
Potency (PA-1): inactive
Potency (SKOV3): inactive
Potency (Tov-21-G): inactive
Potency (Tov112D): inactive

C[C@@H]1CC[C@]2(C(=O)O)CC[C@]3(C)C(=CCC4[C@@]5(C)CC[C@H](O)C(C)(C)C5C(O)C[C@]43C)[C@@H]2[C@]1(C)O (stereo partly drawn)
Potency (C33A): inactive
Potency (CASKI): inactive
Potency (Es-2): inactive
Potency (HeLa): inactive
Potency (Hek293T): inactive
Potency (JEG-3): inactive
Potency (OV90): inactive
Potency (PA-1): inactive
Potency (SKOV3): inactive
Potency (Tov-21-G): inactive
Potency (Tov112D): inactive

CC1(C)[C@@H](O)CC[C@]2(C)[C@H]3CC=C4[C@@H]5C[C@](C)(C(=O)O)CC[C@]5(C)CC[C@@]4(C)[C@]3(C)CC[C@@H]12
Potency (C33A): inactive
Potency (CASKI): inactive
Potency (Es-2): inactive
Potency (HeLa): inactive
Potency (Hek293T): inactive
Potency (JEG-3): inactive
Potency (OV90): inactive
Potency (PA-1): inactive
Potency (SKOV3): inactive
Potency (Tov-21-G): inactive
Potency (Tov112D): inactive

CCc1c(C)nc2c(-c3cnn(-c4cc(CO)ccn4)c3)c[nH]n2c1=O
Potency (C33A): inactive
Potency (CASKI): inactive
Potency (Es-2): inactive
Potency (HeLa): inactive
Potency (Hek293T): inactive
Potency (JEG-3): inactive
Potency (OV90): inactive
Potency (PA-1): inactive
Potency (SKOV3): inactive
Potency (Tov-21-G): inactive
Potency (Tov112D): inactive

Cc1cccc(Oc2cnc(=O)[nH]c2)c1
Potency (C33A): inactive
Potency (CASKI): inactive
Potency (Es-2): inactive
Potency (HeLa): inactive
Potency (Hek293T): inactive
Potency (JEG-3): inactive
Potency (OV90): inactive
Potency (PA-1): inactive
Potency (SKOV3): inactive
Potency (Tov-21-G): inactive
Potency (Tov112D): inactive

C[C@@H]1O[C@@H](O[C@H]2[C@H](O[C@H]3CC[C@@]4(C)C(CC[C@]5(C)C4CC=C4[C@@H]6CC(C)(C)CC[C@]6(C(=O)O[C@@H]6OC[C@H](O)[C@H](O)[C@H]6O[C@@H]6O[C@@H](C)[C@H](O[C@@H]7O[C@H](CO)[C@@H](O)[C@H](O)[C@H]7O)[C@H](O)[C@H]6O)[C@H](O)C[C@]45C)C3(C)C)O[C@H](CO)[C@@H](O[C@@H]3OC[C@@H](O)[C@H](O)[C@H]3O)[C@@H]2O)[C@H](O)[C@H](O)[C@H]1O (stereo partly drawn)
activity change, negative = cytotoxicity (C33A): -7.19% [at 6.55 µM]
activity change, negative = cytotoxicity (CASKI): 6.32% [at 6.55 µM]
activity change, negative = cytotoxicity (Es-2): 0.0947% [at 6.55 µM]
activity change, negative = cytotoxicity (HeLa): -17.4% [at 6.55 µM]
activity change, negative = cytotoxicity (Hek293T): 6.66% [at 6.55 µM]
activity change, negative = cytotoxicity (JEG-3): 5.72% [at 6.55 µM]
activity change, negative = cytotoxicity (OV90): 11.1% [at 6.55 µM]
activity change, negative = cytotoxicity (PA-1): 4.23% [at 6.55 µM]
activity change, negative = cytotoxicity (SKOV3): -6.09% [at 6.55 µM]
activity change, negative = cytotoxicity (Tov-21-G): 2.71% [at 6.55 µM]
activity change, negative = cytotoxicity (Tov112D): -23.4% [at 6.55 µM]
